We go through 8 compounds from PubChem BioAssay (NCI).

This is part of a sample that, as a whole, favours compounds with a hit. Of some 83,000 tested, about 20% had one in any assay.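 Plates (96-well) were seeded with cells, treated with compound at one concentration, and incubated for 48 hours before percent growth was determined.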 Values without a mark were called inactive. Active and inactive are the calls of the source. The calls were made as follows: active = growth percent below 10; inactive = the rest.

Assay in all cases: NCI-60 one-dose screen, 48 h (100 = growth as untreated, 0 = no growth, -100 = all killed)
Settings in all cases: 10 µM unless noted

The test system of assay [1] is DU-145 prostate.
The subject of assay [2] is K-562 leukemia.
The test system of assay [3] is MALME-3M melanoma.
Assay [4] relates to MDA-MB-231 breast.
Assay [5] has as its system RXF 393 renal.
Assay [6] has as its system SF-268 CNS.
The test system of assay [7] is SF-295 CNS.
Assay [8] relates to SF-539 CNS.
The test system of assay [9] is UACC-257 melanoma.
For assay [10], the system named is M14 melanoma.
Assay [11] deals with HCT-15 colon.
The subject of assay [12] is HT29 colon.
In assay [13] the test system is SNB-75 CNS.
For assay [14], the system named is SNB-19 CNS.
Assay [15] concerns U251 CNS.
In assay [16] the test system is PC-3 prostate.
The subject of assay [17] is SK-MEL-5 melanoma.
For assay [18], the system named is UACC-62 melanoma.
Assay [19] relates to LOX IMVI melanoma.
Assay [20] concerns SK-MEL-28 melanoma.

As for `Cn1c(SCC(=O)c2ccc(F)cc2)nc2ccccc2c1=O`, the growth in assay [1] was 98%; in [2], 76.4%; in assay [3], 109%; in assay [4], 91.7%; in [5], 108%; in assay [6] it was 99%. The growth in assay [7] was 97.9%; in assay [8] it was 98.2%; in assay [9], 107%; in [10], 95.8%; in [11], 104%; in assay [12], 101%. Further, the growth was 91.1% in assay [13]; 96.9% in assay [14]; 95.3% in assay [15]; 94.8% in assay [16]; 91.6% in [17]; 82.2% in [18]. For the same compound, the growth in [19] was 96.3%; in [20], 105%.
As for `CN1CCN(Cc2ccc(NC(=O)c3cncc(C#Cc4cnc5ccc(OCC6COC6)nn45)c3)cc2C(F)(F)F)CC1`, the growth is -83.1% (active) in [1]; 0.233% (active) in [2]; -88.2% (active) in assay [3]; -63% (active) in [4]; -78.5% (active) in assay [5]; -70.2% (active) in assay [6]. The growth in [7] was -93.7% (active); in [8], -88.2% (active); in assay [9], -51.6% (active); in assay [10], -86.8% (active); in assay [11], -32.9% (active); in assay [12], -50.9% (active). Moreover, the growth was -97.9% (active) in [13]; -44.9% (active) in [14]; -66.8% (active) in assay [15]; -27.7% (active) in assay [16]; -97% (active) in assay [17]; -49.8% (active) in assay [18]. Besides, the growth in assay [19] was -94% (active); in assay [20], -85% (active).
Turning to `COc1cc(C(=O)c2cc(C(C)=O)c3ccc(C)cn23)cc(OC)c1OC`, the growth was 66.9% in assay [1]; 19.2% in assay [2]; 43.9% in assay [3]; 55.2% in assay [4]; 58.6% in assay [5]; 61.3% in [6]. The growth in assay [7] is 7.71% (active); in [8], 34.7%; in [9], 76.7%; in assay [10] it was 16.1%; in assay [11] it was 18.9%; in [12], 15.6%. The growth is 6.02% (active) in assay [13]; 40% in assay [14]; 34% in [15]; 55.6% in assay [16]; 36.7% in [17]; 17.2% in [18]. In addition, the growth in assay [19] is 34.5%; in assay [20], 58.1%.
Turning to `Nc1nc(=O)n([C@H]2C[C@H](O)[C@@H](CO)O2)cc1C=O`, the growth in assay [1] is 71.7%; in [2], 97.2%; in assay [3] it was 114%; in assay [4], 85.1%; in assay [5], 103%; in assay [6], 110%. The growth in assay [7] was 103%; in [8], 100%; in [9], 115%; in [10] it was 105%; in assay [11] it was 107%; in assay [12], 101%. In addition, the growth was 122% in [13]; 106% in assay [14]; 106% in [15]; 45% in assay [16]; 101% in [17]; 106% in assay [18]. For the same compound, the growth in [19] is 106%; in assay [20], 108%.
Regarding `O=C(CSc1nc2ccccc2c(=O)n1-c1ccc(S(=O)(=O)Nc2ccc(Cl)nn2)cc1)Nc1ccc(S(=O)(=O)Nc2ccc(Cl)nn2)cc1`, the growth is 107% in assay [1]; 88.1% in assay [2]; 102% in [3]; 102% in [4]; 102% in assay [5]; 101% in assay [6]. In addition, the growth is 102% in assay [7]; 103% in assay [8]; 101% in assay [9]; 111% in assay [10]; 100% in [11]; 106% in assay [12]. Moreover, the growth in assay [13] was 96.1%; in assay [14], 101%; in assay [15], 102%; in assay [16], 100%; in [17] it was 97.2%; in assay [18], 94%. Moreover, the figures for the growth in assay [19] and in assay [20] were 90.4% and 106%, respectively.
On to `Cn1cc(-c2cc3ncnc(Nc4ccc(CC(=O)Nc5nc(C(C)(C)C)cs5)cc4)c3s2)cn1`, for which the growth in assay [1] is 38%; in assay [2], 16.2%; in [3], 55.9%; in assay [4], 45.6%; in [5], 26.4%; in [6], 56.2%. Besides, the growth in [7] is 69.6%; in assay [8], 29.1%; in assay [9], 79.1%; in assay [10], 41.5%; in [11], 26.6%; in assay [12], 49.9%. In addition, the growth was 50.9% in assay [13]; 94.5% in [14]; 66% in assay [15]; 41.4% in [16]; 53% in [17]; 40.3% in assay [18]. The growth is 26.3% in assay [19] and 68.9% in [20].
Take `CCOC(=O)c1c(NC(=O)c2cccc(C(F)(F)F)c2)sc2c3c(ccc12)OCN(C)C3`: the growth in assay [1] is -16.8% (active); in assay [2] it was -64.1% (active); in assay [3] it was -53.9% (active); in assay [4] it was -95.9% (active); in [5] it was -91.4% (active); in assay [6], -57.3% (active). Besides, the growth in assay [7] was 44.6%; in assay [8], -0.959% (active); in assay [9], 30.8%; in assay [10] it was -17% (active); in assay [11], -70.9% (active); in assay [12] it was -11.8% (active). In addition, the growth is 83.6% in assay [13]; 49.6% in assay [14]; -79.4% (active) in [15]; -42.5% (active) in assay [16]; 68.6% in assay [17]; 25.6% in assay [18]. Further, the values for the growth in [19] and in [20] were -94.7% (active) and 9.77% (active), respectively.
Take `CNC(=O)c1cc(-c2ccc(NC(=S)Nc3cccc(C(F)(F)F)c3)cc2)nc2cccnc12`: the growth in assay [1] was 103%; in assay [2], 90.8%; in assay [3], 112%; in [4], 96.5%; in assay [5] it was 107%; in assay [6] it was 106%. Also, the growth is 93.3% in assay [7]; 100% in assay [8]; 104% in [9]; 99.3% in assay [10]; 98.2% in [11]; 99.7% in assay [12]. Moreover, the growth is 91.2% in assay [13]; 94.7% in [14]; 95.3% in assay [15]; 96.1% in [16]; 96.2% in assay [17]; 89.9% in assay [18]. The growth in assay [19] was 95.3%; in assay [20], 99.9%.
